Paper PMC7862700, “An all-to-all approach to the identification of sequence-specific readers for epigenetic DNA modifications on cytosine”

Legend:
Experiment in all cases: DAPPL (digital affinity profiling via proximity ligation, sequencing); 10 mM Tris-HCl pH 7.5, 50 mM NaCl, 1 mM DTT, 4% glycerol, room temperature, 30 min; GST-TFs on glutathione beads, 16-mer random dsDNA library, 0.1% formaldehyde crosslink after washing; high values mean tight binding
Settings in all cases: protein: recombinant; tags: N-terminal GST; dsDNA, one strand shown
ETV2 = biological target: T1, ETV2 (Homo sapiens, UniProt O00321 1-342)
T1 sequence: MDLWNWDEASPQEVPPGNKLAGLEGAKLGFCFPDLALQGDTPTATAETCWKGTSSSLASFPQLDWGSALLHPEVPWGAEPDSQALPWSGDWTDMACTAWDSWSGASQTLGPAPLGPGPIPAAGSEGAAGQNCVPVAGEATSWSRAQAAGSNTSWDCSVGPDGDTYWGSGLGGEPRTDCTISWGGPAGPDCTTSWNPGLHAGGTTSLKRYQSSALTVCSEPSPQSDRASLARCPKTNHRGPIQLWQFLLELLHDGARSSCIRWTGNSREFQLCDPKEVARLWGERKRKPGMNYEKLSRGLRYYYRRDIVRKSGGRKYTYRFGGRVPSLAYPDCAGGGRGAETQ
Method in brief: (§1)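 A tag-only sample was pooled with DNA-barcoded human transcription factors that had been expressed in yeast as GST fusions and captured on glutathione beads. The pools were incubated for 30 min at room temperature with 200 nmole of a random double-stranded 16-mer DNA library in Tris/NaCl/DTT/glycerol buffer, then washed, crosslinked with 0.1% formaldehyde, proximity-ligated (BsaI/T4 ligase, 1 h, 37 °C), PCR-amplified and sequenced on an Illumina NextSeq500. Binding signal is each hexamer's read frequency for a factor divided by its frequency for the tag-only sample.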

ELF3 = biological target: T2, ELF3 (Homo sapiens, UniProt P78545 1-371)
T2 sequence: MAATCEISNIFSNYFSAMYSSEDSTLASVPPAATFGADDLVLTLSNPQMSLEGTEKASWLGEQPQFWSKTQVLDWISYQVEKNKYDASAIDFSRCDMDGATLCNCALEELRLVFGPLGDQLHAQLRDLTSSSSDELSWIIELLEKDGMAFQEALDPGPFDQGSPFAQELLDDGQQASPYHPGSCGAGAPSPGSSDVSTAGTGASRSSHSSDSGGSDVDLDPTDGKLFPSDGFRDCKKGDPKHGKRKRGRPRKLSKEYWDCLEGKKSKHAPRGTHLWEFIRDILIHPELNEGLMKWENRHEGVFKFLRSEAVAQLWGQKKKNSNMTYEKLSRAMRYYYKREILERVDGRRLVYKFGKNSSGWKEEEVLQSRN
Method in brief: as §1

ETV1 = ETV1 (Homo sapiens, UniProt P50549 1-477)
ETV1, sequence (P50549 whole entry): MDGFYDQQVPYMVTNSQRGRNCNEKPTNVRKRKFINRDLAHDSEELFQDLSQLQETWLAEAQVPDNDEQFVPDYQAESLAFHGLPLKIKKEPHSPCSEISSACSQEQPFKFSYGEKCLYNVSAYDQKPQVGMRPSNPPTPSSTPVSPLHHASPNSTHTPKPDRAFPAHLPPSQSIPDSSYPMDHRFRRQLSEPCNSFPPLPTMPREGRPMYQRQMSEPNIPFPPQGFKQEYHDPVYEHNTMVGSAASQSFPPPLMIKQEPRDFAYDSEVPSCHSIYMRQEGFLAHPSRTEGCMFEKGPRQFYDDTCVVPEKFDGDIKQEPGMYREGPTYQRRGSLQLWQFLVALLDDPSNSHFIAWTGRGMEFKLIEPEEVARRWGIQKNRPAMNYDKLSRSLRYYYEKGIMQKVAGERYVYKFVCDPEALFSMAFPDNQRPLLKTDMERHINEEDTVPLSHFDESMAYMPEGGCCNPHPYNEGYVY
Method in brief: as §1

ERF = biological target: T3, ERF (Homo sapiens, UniProt P50548 1-548)
T3 sequence: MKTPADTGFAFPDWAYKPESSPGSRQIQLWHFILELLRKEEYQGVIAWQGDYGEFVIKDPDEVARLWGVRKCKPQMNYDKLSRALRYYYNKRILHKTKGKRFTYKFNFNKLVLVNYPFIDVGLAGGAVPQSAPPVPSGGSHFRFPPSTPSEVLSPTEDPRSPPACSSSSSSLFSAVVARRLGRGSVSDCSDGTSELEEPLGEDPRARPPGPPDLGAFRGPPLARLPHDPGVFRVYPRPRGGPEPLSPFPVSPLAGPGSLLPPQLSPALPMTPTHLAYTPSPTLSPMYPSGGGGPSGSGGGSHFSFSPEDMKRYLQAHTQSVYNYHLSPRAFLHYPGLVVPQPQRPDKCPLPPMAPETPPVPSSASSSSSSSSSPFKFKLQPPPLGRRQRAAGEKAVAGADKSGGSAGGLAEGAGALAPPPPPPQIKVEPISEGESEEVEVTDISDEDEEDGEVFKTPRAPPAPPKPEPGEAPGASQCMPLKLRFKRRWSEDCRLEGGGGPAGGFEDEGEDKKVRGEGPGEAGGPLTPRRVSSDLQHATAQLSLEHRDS
Method in brief: as §1

ETV3L = biological target: T4, ETV3L (Homo sapiens, UniProt Q6ZN32 1-361)
T4 sequence: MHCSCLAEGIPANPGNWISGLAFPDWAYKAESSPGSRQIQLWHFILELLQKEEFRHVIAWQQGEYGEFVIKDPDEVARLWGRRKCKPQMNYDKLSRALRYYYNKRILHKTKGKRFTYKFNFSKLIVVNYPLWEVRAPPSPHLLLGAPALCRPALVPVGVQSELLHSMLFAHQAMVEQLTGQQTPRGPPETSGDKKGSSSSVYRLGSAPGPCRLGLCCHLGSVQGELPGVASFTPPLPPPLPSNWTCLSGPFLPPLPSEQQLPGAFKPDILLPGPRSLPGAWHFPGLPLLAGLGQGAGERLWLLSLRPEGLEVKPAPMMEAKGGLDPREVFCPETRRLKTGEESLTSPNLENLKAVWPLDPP
Method in brief: as §1

ETS2 = biological target: T5, ETS2 (Homo sapiens, UniProt P15036 1-469)
T5 sequence: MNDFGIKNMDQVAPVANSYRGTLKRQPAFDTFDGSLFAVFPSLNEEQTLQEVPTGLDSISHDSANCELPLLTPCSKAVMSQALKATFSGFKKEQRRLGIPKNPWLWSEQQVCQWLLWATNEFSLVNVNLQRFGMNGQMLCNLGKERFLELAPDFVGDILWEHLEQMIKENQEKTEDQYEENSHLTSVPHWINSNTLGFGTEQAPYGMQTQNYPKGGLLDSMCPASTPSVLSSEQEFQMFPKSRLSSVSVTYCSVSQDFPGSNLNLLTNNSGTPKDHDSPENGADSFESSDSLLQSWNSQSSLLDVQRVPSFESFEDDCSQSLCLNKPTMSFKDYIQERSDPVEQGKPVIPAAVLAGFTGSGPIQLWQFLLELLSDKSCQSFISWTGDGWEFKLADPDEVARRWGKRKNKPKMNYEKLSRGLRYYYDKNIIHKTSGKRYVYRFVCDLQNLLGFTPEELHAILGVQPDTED
Method in brief: as §1

SPDEF = biological target: T6, SPDEF (Homo sapiens, UniProt O95238 1-335)
T6 sequence: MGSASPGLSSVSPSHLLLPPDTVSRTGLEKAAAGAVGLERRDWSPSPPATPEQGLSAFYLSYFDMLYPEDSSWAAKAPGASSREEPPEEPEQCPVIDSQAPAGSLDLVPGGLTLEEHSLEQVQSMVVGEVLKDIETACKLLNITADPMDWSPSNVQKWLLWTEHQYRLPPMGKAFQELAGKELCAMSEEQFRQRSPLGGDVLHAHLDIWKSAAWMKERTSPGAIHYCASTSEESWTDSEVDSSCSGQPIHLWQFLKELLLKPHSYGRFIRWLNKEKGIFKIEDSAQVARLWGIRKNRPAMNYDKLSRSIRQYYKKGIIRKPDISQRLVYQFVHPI
Method in brief: as §1

ETV7 = biological target: T7, ETV7 (Homo sapiens, UniProt Q9Y603 1-341)
T7 sequence: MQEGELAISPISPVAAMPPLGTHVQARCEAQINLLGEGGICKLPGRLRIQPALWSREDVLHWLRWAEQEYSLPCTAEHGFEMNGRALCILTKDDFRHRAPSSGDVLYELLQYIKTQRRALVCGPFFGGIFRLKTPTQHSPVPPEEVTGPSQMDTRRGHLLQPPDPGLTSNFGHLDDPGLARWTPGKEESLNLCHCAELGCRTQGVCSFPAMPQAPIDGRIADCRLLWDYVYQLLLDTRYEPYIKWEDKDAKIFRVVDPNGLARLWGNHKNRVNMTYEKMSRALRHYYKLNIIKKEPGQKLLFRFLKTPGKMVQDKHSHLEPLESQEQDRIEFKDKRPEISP
Method in brief: as §1

ETV3 = biological target: T8, ETV3 (Homo sapiens, UniProt P41162-2 1-143)
T8 sequence: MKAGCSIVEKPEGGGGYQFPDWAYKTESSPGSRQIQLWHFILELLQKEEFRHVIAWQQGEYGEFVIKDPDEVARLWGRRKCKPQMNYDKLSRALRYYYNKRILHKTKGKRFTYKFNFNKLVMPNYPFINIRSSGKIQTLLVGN
Method in brief: as §1

ETV6 = ETV6 (Homo sapiens, UniProt P41212 1-452)
ETV6, sequence (P41212 whole entry): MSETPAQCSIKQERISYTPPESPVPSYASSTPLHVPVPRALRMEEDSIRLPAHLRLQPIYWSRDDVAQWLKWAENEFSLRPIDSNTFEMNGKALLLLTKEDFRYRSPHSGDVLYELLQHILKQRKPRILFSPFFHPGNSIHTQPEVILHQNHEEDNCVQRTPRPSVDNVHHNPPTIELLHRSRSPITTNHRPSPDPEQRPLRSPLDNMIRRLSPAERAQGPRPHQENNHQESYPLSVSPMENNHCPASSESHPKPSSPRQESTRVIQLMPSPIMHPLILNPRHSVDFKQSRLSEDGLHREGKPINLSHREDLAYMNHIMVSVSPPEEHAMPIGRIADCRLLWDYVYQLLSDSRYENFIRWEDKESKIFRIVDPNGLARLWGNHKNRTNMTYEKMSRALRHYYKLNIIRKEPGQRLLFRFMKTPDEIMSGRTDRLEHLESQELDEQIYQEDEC
Method in brief: as §1

Sequence: GGTAAA
- binding signal (ETV2): 1.03 fold enrichment (6-mer frequency, TF over GST control)
- binding signal (ELF3): 1.13 fold enrichment (6-mer frequency, TF over GST control)
- binding signal (ETV1): 1.08 fold enrichment (6-mer frequency, TF over GST control)
- binding signal (ERF): 1.01 fold enrichment (6-mer frequency, TF over GST control)
- binding signal (ETV3L): 1 fold enrichment (6-mer frequency, TF over GST control)
- binding signal (ETS2): 1.1 fold enrichment (6-mer frequency, TF over GST control)
- binding signal (SPDEF): 1.02 fold enrichment (6-mer frequency, TF over GST control)
- binding signal (ETV7): 1.12 fold enrichment (6-mer frequency, TF over GST control)
- binding signal (ETV3): 1.06 fold enrichment (6-mer frequency, TF over GST control)
- binding signal (ETV6): 1.07 fold enrichment (6-mer frequency, TF over GST control)
